From the supplement of paper PMC9492666
Counter-ions that a name gives are not always drawn.

Experiments:
HCC1937 = test: relative cell viability, compound + erastin, vs DMSO (fraction of DMSO control); higher = less growth inhibition; settings: 72 h
MDA-MB-231 = test: as above; settings: 72 h
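Further: viability read by CCK-8 kit in 96-well plates, part of a combination screen pairing lipid-metabolism-targeting compounds with erastin.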

SMILES | relative cell viability (HCC1937) | relative cell viability (MDA-MB-231)
O=C(O)Cc1cccc(OCCCN(Cc2cccc(C(F)(F)F)c2Cl)CC(c2ccccc2)c2ccccc2)c1 + CCOc1ccccc1-n1c(C(C)N2CCN(C(=O)COc3ccc(Cl)cc3)CC2)nc2ccccc2c1=O [erastin] | 0.855 | 0.478
C=C[C@H]1CN2CC[C@H]1C[C@@H]2[C@@H](O)c1ccnc2ccc(OC)cc12 [Quinidine sulfate] + CCOc1ccccc1-n1c(C(C)N2CCN(C(=O)COc3ccc(Cl)cc3)CC2)nc2ccccc2c1=O [erastin] | 0.7 | 0.398
Oc1ccc(/C=C/c2cc(O)cc(O)c2)cc1 [Resveratrol] + CCOc1ccccc1-n1c(C(C)N2CCN(C(=O)COc3ccc(Cl)cc3)CC2)nc2ccccc2c1=O [erastin] | 0.635 | 0.853
C[C@H](CCC(=O)O)[C@H]1CC[C@H]2[C@@H]3CC[C@@H]4C[C@H](O)CC[C@]4(C)[C@H]3CC[C@]12C [Lithocholic acid] + CCOc1ccccc1-n1c(C(C)N2CCN(C(=O)COc3ccc(Cl)cc3)CC2)nc2ccccc2c1=O [erastin] | 0.832 | 0.688
CC(=O)Nc1nc(C)c(S(=O)(=O)Nc2ccc(C(O)(C(F)(F)F)C(F)(F)F)cc2)s1 + CCOc1ccccc1-n1c(C(C)N2CCN(C(=O)COc3ccc(Cl)cc3)CC2)nc2ccccc2c1=O [erastin] | 0.956 | 1.1
CCNC1(C(N)=O)CCN(c2ncnc3c2nc(-c2ccccc2Cl)n3-c2ccc(Cl)cc2)CC1 [Otenabant] + CCOc1ccccc1-n1c(C(C)N2CCN(C(=O)COc3ccc(Cl)cc3)CC2)nc2ccccc2c1=O [erastin] | 0.441 | 0.459
